# Screening data as filed in PubChem.
# Rows were chosen to be rich in hits. Some 10% of all compounds tested hit in one or more screens of this group.
# SW480 rereplic: induces DNA re-replication in SW480 colon adenocarcinoma cells. actives 1.8% (n = 340,000). SW480 DNA re-replication, Hoechst DNA content imaging, 48 h. AID 624297. Potency, µM (titrated, usually from 46.1 µM), inactives show at the highest dose re-replication activation, most hits filed as activators; also: % of control where 0% means no effect; nearly all actives have a fitted effect of over 55% in size
#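 Treated cells incubate 48 hr (37 C, 5% CO2), are stained 40 min with Hoechst, and nuclear fluorescence is enumerated; a rise in nuclei with high DNA signal marks re-replication.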
# MCF10A rereplic: inducers of DNA re-replication in MCF 10A breast cells | MCF 10A DNA re-replication, Hoechst nuclear intensity, 48 h | Potency, µM (series often up to 46.1 µM), for inactives: top-dose activity, positive = re-replication, usual class: activators | actives 2.9% (n = 350,000); also: % of control where 0% means no effect; nearly all actives have a fitted effect of over 50% in size
# KB-V1 MDR tox: kills drug-selected multidrug resistant KB-V1 cells; Potency, µM (series often up to 46.1 µM), most hits filed as cytotoxic; KB-V1 MDR cells viability, CellTiter-Glo, 72 h; AID 1347076; actives 3.4% (n = 400,000); also: % is scaled to controls: 0 for no effect and ±100 for the full control effect; nearly all actives have a fitted effect of over 60% in size
#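 KB-V1 cells (P-gp-expressing MDR subline of KB-3-1) in phenol-red-free DMEM with 10% FBS were exposed to library compounds over a concentration series for 72 h at 37 degrees C. Viability read by CellTiter-Glo luminescence; concentration-effect curves fitted after normalization.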
# KB-3-1 cytotox: kills parental KB-3-1 adenocarcinoma cells. KB-3-1 viability, CellTiter-Glo ATP luminescence, 72 h. AID 1347075. actives 1.4% (n = 400,000). Potency, µM (top dose mostly 46.1 µM), hits mostly cytotoxic; also: % is scaled to controls: 0 for no effect and ±100 for the full control effect; nearly all actives have a fitted effect of over 60% in size
#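 Screening of KB-3-1 cells (DMEM, 10% FBS, phenol-red free) ran from lowest to highest compound concentration; after 72 h at 37 °C viability was read luminescently and curves fitted.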
# VP16 counter: counter-screen for ROR gamma inhibitors: Gal4-VP16 reporter; Drosophila S2 Gal4-VP16 UAS-luciferase, luminescence, 20 h; Potency, µM (titrated, usually from 53.6 µM), inactives show at the highest dose activity, negative = inhibition, actives largely listed as inhibitors; actives 3.5% (n = 310,000); AID 2546;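 also: Gal4-VP16 expression switched on by copper sulfate through the metallothionein promoter; % is scaled to controls: 0 for no effect and ±100 for the full control effect; nearly all actives have a fitted effect of over 50% in size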
# RORg inh: ROR gamma (mouse) transcription inhibition. Potency, µM (titrated, usually from 53.6 µM), without a hit: top-dose activity change, negative = inhibition, usual class: inhibitors. Drosophila S2 Gal4-RORgamma UAS-luciferase reporter, 20 h. actives 5.4% (n = 310,000); also: % is scaled to controls: 0 for no effect and ±100 for the full control effect; nearly all actives have a fitted effect of over 60% in size
# Target sequence (P51450 whole entry, looked up, the tested form may be a part): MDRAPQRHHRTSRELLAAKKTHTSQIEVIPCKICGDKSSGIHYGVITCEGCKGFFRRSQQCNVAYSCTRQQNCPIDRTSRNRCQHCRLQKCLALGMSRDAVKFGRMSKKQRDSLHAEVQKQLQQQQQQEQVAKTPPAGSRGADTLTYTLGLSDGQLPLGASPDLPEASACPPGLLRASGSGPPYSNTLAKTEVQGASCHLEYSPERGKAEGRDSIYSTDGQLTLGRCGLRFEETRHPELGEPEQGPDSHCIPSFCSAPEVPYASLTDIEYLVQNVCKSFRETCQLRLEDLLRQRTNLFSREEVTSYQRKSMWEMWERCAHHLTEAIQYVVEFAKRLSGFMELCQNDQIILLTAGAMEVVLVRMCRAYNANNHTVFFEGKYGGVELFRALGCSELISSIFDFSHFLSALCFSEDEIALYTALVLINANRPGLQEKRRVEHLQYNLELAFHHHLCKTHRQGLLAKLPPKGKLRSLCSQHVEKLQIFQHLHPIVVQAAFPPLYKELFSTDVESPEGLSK
#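 Stable Schneider cell line, Gal4 DNA-binding domain fused to ROR gamma, UAS-luciferase. Cmpd 1 hr RT → CuSO4 700 uM final → 20 hr RT → luciferase reagent 10 min → luminescence.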
# * = called active by the depositor; i = inactive; ? = inconclusive; . = not tested or not shown; [ ] = another dose, or the depositor's remark. Calls follow the shape of the dose curve; as a rule, active = well fitted curve in the direction sought with a large enough effect; inconclusive = small, poorly fitted or top-dose-only effect, or another doubt; inactive = no such curve, though single readings can be large; an effect the other way counts as inactive or inconclusive. Potency is read from the fitted curve at half-maximal effect.
SMILES,SW480 rereplic,MCF10A rereplic,KB-V1 MDR tox,KB-3-1 cytotox,VP16 counter,RORg inh
C/C(N=Nc1nc2ccccc2s1)=N\Nc1ccccc1O,?,?,i,?,-4%,8.9µM*
O=C1S/C(=C\c2ccc(O)c([N+](=O)[O-])c2)C(=O)N1c1ccccc1Cl,-70%,1.6µM*,i,i,-18%,-44%
Cc1ccc(NC(=O)CCc2ccccc2)cc1C,.,.,i,i,.,.
CC(=O)c1cccc(NC(=O)c2cc(-c3ccc(Cl)s3)nc3ccccc23)c1,.,.,i,i,.,.
O=C(Nc1ccc(F)c(Cl)c1)c1ccc2sc([C@@H]3O[C@H](CO)[C@H](O)[C@H](O)[C@H]3O)nc2c1,.,.,i,i,.,.
CCOc1ccc(CCNC(=O)c2oc(=O)c3ccccc3c2-c2ccc(C)cc2)cc1OCC,.,.,i,i,.,.
Nc1nc(Sc2ccc(C(F)(F)F)cc2[N+](=O)[O-])n[nH]1,3%,11%,i,i,25%,13%
Cc1cc(Nc2ccc(Cl)cc2)n(-c2cccc(Cl)c2)n1,?,26µM*,?,?,0%,-23%
C=CCOc1cccn2c(N(C=O)Cc3ccc(OC)cc3)c(CC)nc12,.,.,?,i,.,.
Fc1ccccc1COc1ccc(/C=N/NC(=S)NCc2ccccc2)cc1,?,?,i,i,1µM*,0.89µM*
O=[N+]([O-])c1ccc(C=CC=Cc2ccccc2)cc1,.,.,i,i,.,.
O=C(COc1ccc(Cl)cc1)NN=C1CCCCCCC1,1%,8%,i,i,-15%,8.9µM*
O=S(=O)(c1ccccc1)c1cnn(-c2ccccc2)c1-c1ccc(Cl)cc1,11%,7%,15µM*,?,-15%,-1%
O=c1oc2ccc3ccccc3c2cc1-c1nnc(-c2ccccc2)o1,1%,1µM*,?,i,20%,-19%
COCCn1c(C)cc(C(=O)COC(=O)c2ccc(Cl)c(S(N)(=O)=O)c2)c1C,-6%,4%,23µM*,i,.,.
N#CC1(NC(=O)CSc2nc3ccc([N+](=O)[O-])cc3s2)CCCCC1,1%,13%,?,i,.,.
CCOC(=O)c1c(-c2ccccc2)nnn1-c1nc(OCC)nc(N2CCCCC2)n1,12%,15µM*,21µM*,?,-1%[0.365 µM],?
COc1ccc(-n2nc(C(=O)O)nc2-c2ccccc2)cc1,0%,-1%,i,i,0%,4%
Cc1cc2nc(C)c(=O)n(C)c2cc1C,-2%,1%,i,i,7%,-14%
CN(C)c1ccc(/C=C/c2nc3ccccc3c(=O)[nH]2)cc1,16%,2%,i,i,?,2µM*
CCCn1c(C)cc(C(=O)CSc2nc3nc(C)cc(C)n3n2)c1C,-5%,8%,6.5µM*,i,-8%,?
O=C(O)Cc1cccc(=O)c(O)c1C(=O)O,0%,1%,i,i,.,.
[O-][n+]1c(/C=C/c2ccccc2)ccc2ccccc21,18µM*,21µM*,i,?,?,?
COc1cccc(NC(CNS(=O)(=O)c2ccc(C)cc2)c2ccccc2)c1 (stereo not drawn),.,.,18µM*,?,.,.
COc1cccc(CN2CCCC(C(=O)Nc3ccc(-c4cscn4)cc3)C2)c1 (stereo not drawn),?,1%,21µM*,?,-5%,19%
